LGR2 antag: inhibitors of bursicon-induced LGR2 CRE-luciferase signal, primary screen, cell-based, HEK293, CRE-luciferase reporter, bursicon stimulation; actives 0.35% (n = 380,000); inhibition, % at 9.99 µM; Drosophila bursicon receptor LGR2 (rickets); AID 720647, 2013; bursicon-stimulated, 4 h;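 active = drop in luminescence signal, shown as inhibition above about 50% in the replicate tests, limit read from the data, passing the limit was not always enough; inconclusive = probably only some replicates passing the limit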;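 note: agonist challenge used bursicon conditioned medium at about half maximal strength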
TROY NFkB inh: inhibitors of TROY-driven NF-kB signaling, primary screen, Q293 LMP1-TROYcd cells, NF-kB luciferase, uHTS | inhibition, % at 10 µM | Q293 LMP1-TROYcd NF-kB luciferase reporter, 4 h | actives 0.98% (n = 360,000) | AID 1347056, 2019;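 active = compounds whose plate-normalised and pattern-corrected inhibition of the luciferase reporter signal at the single screening dose is 50% or more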
EBV LMP1 NFkB: EBV LMP1-driven NF-kappaB luciferase reporter inhibitors, primary screen, cell-based, luminescence, single point; LMP1-induced NF-kappaB luciferase reporter cells; inhibition, % at 12.5 µM; actives 0.69% (n = 350,000); AID 504558, 2011; in the data active = inhibition above about 41%; inconclusive = no clear call, values can overlap the other calls;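 note: 0% = neutral control wells and 100% = reference inhibitor control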
TWEAK-Fn14 inh: inhibitors of TWEAK-Fn14 signaling, primary screen, luciferase reporter cells, uHTS. TWEAK-stimulated Fn14 reporter cells, luciferase luminescence, 8 h. inhibition, % at 10 µM. actives 2% (n = 360,000). AID 1159606, 2016; in the data active = inhibition above about 50%
EWS-Fli block: EWS/Fli-driven NR0B1 reporter inhibitors, primary screen, A673 cells, NR0B1 luciferase, luminescence, MLPCN library. viability-normalised. inhibition, % at 12.6 µM. actives 0.67% (n = 350,000);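 active = mean inhibition of at least 50% after viability correction, with every replicate also passing that limit; inconclusive = mean reaches 50% but only one of two replicates passes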;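 note: firefly luciferase signal divided by Alamar Blue viability fluorescence both relative to DMSO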
Active calls of the source: *; ? = inconclusive; . = no result given. Only some compounds are listed: those with a hit (about 2.6% of all), similar ones and a draw of the others.

SMILES	LGR2 antag	TROY NFkB inh	EBV LMP1 NFkB	TWEAK-Fn14 inh	EWS-Fli block
O=C1[C@H](Oc2ccccc2)[C@@H](c2ccccc2)N1c1ccncc1	65.9*	56.4*	11.2	65.0*	7.3
CCCNC(=O)N(C)C[C@@H]1Oc2cc(C3=CCCC3)ccc2S(=O)(=O)N([C@H](C)CO)C[C@@H]1C	-6.6	.	.	.	-4.0
N#CC1=C(N)C(C#N)(C#N)C(c2cccnc2)C2CC(c3ccccc3)CC=C12 (configuration not stated)	.	10.4	54.7*	61.3*	.
Cc1nn(-c2cccc(C(F)(F)F)c2)c(Cl)c1/C=N/Nc1cccc(C(=O)O)c1	-79.7	-52.9	-25.3	-40.3	-2.1
CCOC(=O)N=Nc1c2ccccc2c2nc3no[nH]c3nc12	100.8*	66.3*	85.8*	90.1*	53.6*
CC(=O)OC1COC(N2CCc3ccccc32)C(OC(C)=O)C1OC(C)=O (configuration not stated)	2.6	2.4	3.0	61.1*	7.6
COc1ccc(-n2ncc3c(N4CCC(C)CC4)ncnc32)cc1	?	69.0*	35.5	66.4*	47.8
CCCCCCC(=O)N(O)C1CC(=O)N(c2ccc(Cl)cc2)C1=O (configuration not stated)	16.7	-19.0	30.5	-21.2	10.0
COc1ccc(S(=O)(=O)N(C)C[C@H]2Oc3c(NC(=O)CCCCCC(=O)Nc4ccccc4N)cccc3C(=O)N([C@@H](C)CO)C[C@@H]2C)cc1	-12.2	.	.	.	-24.2
CC(C)(C)OC(=O)NCc1ccc(NC(=O)c2nc[nH]c2C(=O)NCCCCNC(=O)c2[nH]cnc2C(=O)Nc2ccc(CNC(=O)OC(C)(C)C)cc2)cc1	.	12.1	-5.2	5.2	.
COc1ccc(N(C(=O)c2ccco2)C(C(=O)NC2CCCCC2)c2cccs2)cc1OC (configuration not stated)	.	.	5.4	77.3*	.
c1ccc2c(c1)-c1cccc3cncc-2c13	-15.7	-51.3	8.1	-16.4	-24.2
COc1cc(Br)c(/C=C/c2ccc3cccc(O)c3n2)cc1OC	-19.2	7.7	8.4	-21.9	-5.3
CC(=C/c1ccccc1)/C=N/n1c(-c2ccncc2)n[nH]c1=S	17.5	52.0*	56.5*	77.5*	0.1
O=C(N=Nc1c(O)[nH]c2ccccc12)Nc1ccccc1	-77.8	-39.4	-16.3	-18.5	-89.5
COc1cccc(-c2nc3ccccc3s2)c1O	52.9*	19.6	-10.5	48.5	-123.9
CNC[C@@H]1Oc2ccc(NC(=O)Nc3ccc(F)cc3)cc2CC(=O)N([C@H](C)CO)C[C@H]1C	-0.8	.	.	.	-4.2
O=C(COc1ccc2c(c1)CCC2)Nc1ccccn1	74.0*	70.6*	-7.5	96.7*	-48.4
COc1ccc2cc3cc(C(=O)NCCc4ccc(OC)c(OC)c4)oc3nc2c1	.	14.8	31.9	66.5*	.
COc1ccc(CN(C)C[C@H]2OCCCC[C@H](C)Oc3ccc(NS(=O)(=O)c4ccc(C)cc4)cc3C(=O)N([C@@H](C)CO)C[C@@H]2C)cc1	24.4	.	.	.	2.4
Cc1cccc(-n2ncc3c(NCc4ccccc4)ncnc32)c1	-55.7	-46.3	-8.1	-8.3	15.8
NCCN1C(=O)S/C(=C\c2ccc3c(c2)OCO3)C1=O	31.3	56.8*	4.6	65.6*	-0.6
O=C(COc1ccc(Cl)cc1)Nc1nc(-c2ccncc2)cs1	7.1	23.2	7.5	5.4	.
CCc1ccccc1NC(=O)CN(C)C(=O)Cn1ncc(Cl)c(Cl)c1=O	.	10.8	71.5*	93.3*	62.6*
O=[N+]([O-])c1ccc(Sc2nccn2Cc2ccccc2)c([N+](=O)[O-])c1	13.0	23.8	5.1	69.5*	7.4
SMILES	LGR2 antag	TROY NFkB inh	EBV LMP1 NFkB	TWEAK-Fn14 inh	EWS-Fli block
CCOC(=O)c1sc(Nc2ccccc2Cl)nc1C	-108.1	-51.1	-17.7	-39.7	-29.1
CN(C)C(=O)C[C@@H]1C=C[C@H](NC(=O)C2CCC2)[C@H](CO)O1	5.2	.	.	.	-2.8
COc1cc([N+](=O)[O-])ccc1-c1ccc(/C=C2\C(=O)ON=C2c2ccccc2)o1	-2.6	-1.6	17.1	67.9*	37.9
CCc1ccc(NC(=O)c2cnn3c(C(F)F)cc(C)nc23)cc1	2.2	2.0	2.0	-18.8	0.5
CC12CCC3C(CCC4N(CCO)CCC34C)C1CCC2O (configuration not stated)	7.1	-7.0	7.9	94.3*	5.6
COc1cccc2cc(S(=O)(=O)c3ccccc3)c(=Nc3ccc4c(c3)OCCO4)oc12	0.0	16.6	8.1	77.6*	.
C[C@@H]1CN([C@H](C)CO)C(=O)c2cc(NC(=O)NC3CCCCC3)ccc2O[C@@H](C)CCCCO[C@H]1CN(C)S(=O)(=O)c1cccs1	24.6	.	.	.	16.9
Cn1c(C(C#N)C(=O)c2sc3ccccc3c2Cl)nc2ccccc21 (configuration not stated)	.	0.0	4.2	1.6	.
COc1ccccc1C(=O)Nc1nc2ccccc2s1	104.6*	84.9*	85.3*	104.4*	92.8*
CN(C(=O)OC(C)(C)C)c1ccc(-c2nc3ccccc3s2)cc1	99.1*	89.0*	80.8*	103.5*	87.8*
C[C@H](CO)N1C[C@H](C)[C@H](CN(C)Cc2ccncc2)Oc2ncc(C#Cc3ccccc3)cc2C1=O	12.8	.	.	.	2.6
COc1ccc(NC(=O)N(C)C[C@H]2OCCCC[C@@H](C)Oc3ccc(NS(=O)(=O)c4ccccc4)cc3C(=O)N([C@H](C)CO)C[C@@H]2C)cc1	6.3	.	.	.	-8.8
C[C@@H]1CN([C@@H](C)CO)C(=O)c2cc(/C=C/c3ccccc3)cnc2O[C@@H]1CN(C)C(=O)Nc1ccc(C(F)(F)F)cc1	21.9	.	.	.	51.9*
CC(C)Cc1cc(C(=O)Nc2ccc(Br)cc2)no1	-89.6	-17.1	-28.8	-13.4	-120.8
Cc1cc(/C=c2/sc3nc4ccccc4n3c2=O)c(C)n1-c1ccccn1	.	75.2*	56.2*	82.5*	.
C[C@H](CO)N1C[C@H](C)[C@@H](CN(C)Cc2ccccc2)Oc2ccc(NC(=O)CCN3CCOCC3)cc2CC1=O	-9.5	.	.	.	-4.5
CC(=O)Oc1c(I)cc(I)cc1C(=O)Nc1ccc(Cl)cc1	46.2	52.2*	12.0	52.2*	.
CCOc1ccc2nc(COC(=O)c3ccncc3)c(C(=O)c3ccccc3)[n+]([O-])c2c1	-47.2	61.1*	.	52.0*	-46.2
O=C(NCCO)c1cc2ccccc2c(=O)s1	.	-18.2	-5.7	4.9	.
COc1ccc(C(NC(C)=O)c2ccc3cccnc3c2O)c(OC)c1 (configuration not stated)	.	7.7	58.6*	3.1	.
CCCCCCCCCCn1ccc(=N)cc1	35.8	48.2	29.3	33.3	57.7*
CN(C)C(=O)c1ccc(-c2ccc3c(c2)[C@@H]2[C@@H](CCN2C(=O)c2ccc4c(c2)OCO4)[C@@H](CO)N3)cc1	0.0	.	.	.	8.8

Screening data from PubChem BioAssay.
